Compound activity deposited in PubChem by Broad Institute.
C diff HTS = inhibitors of Clostridium difficile growth; 86,000 compounds, 0.25% hits; growth activity, negative = inhibition, % at 16 µg/mL (by protocol); Clostridium difficile clinical isolate growth, OD600, 24 h; stronger effect = lower value;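 active = mean growth activity at or below -80% and every replicate also at or below -80%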
Each line names hits and unclear results; the compound was inactive in the other large screens; ! = repeats disagree. The entries come from a sample that favours hits as a whole.

Cc1ccc(-c2ccc([C@H]3[C@H]4CN(C(=O)Nc5cccc(F)c5)CCCCN4[C@H]3CO)cc2)cc1	none
Cc1cc(C(=O)Nc2cccc3c2O[C@H](CN(C)Cc2ccncc2)[C@@H](C)CN([C@@H](C)CO)C3=O)n(C)n1	none
C[C@@H]1CCCCO[C@@H](CN(C)CC2CCCCC2)[C@H](C)CN([C@H](C)CO)C(=O)c2cc(NC(=O)Nc3ccc(C(F)(F)F)cc3)ccc2O1	C diff HTS -104
O=C(C[C@H]1CC[C@H]2[C@@H](COC[C@H](O)CN2C(=O)Nc2ccc(C(F)(F)F)cc2)O1)NCC1CCCCC1	none
CO[C@H]1CN(C)C(=O)c2ccc(NC(=O)Nc3ccccc3)cc2OC[C@H](C)NC[C@@H]1C	none
C[C@@H]1CCCCO[C@@H](CN(C)CC2CC2)[C@H](C)CN([C@@H](C)CO)C(=O)c2cc(NC(=O)Nc3ccc(C(F)(F)F)cc3)ccc2O1	none
C[C@@H]1CN([C@@H](C)CO)C(=O)Cc2cc(NC(=O)CCC(F)(F)F)ccc2O[C@H]1CN(C)Cc1ccc(C(=O)O)cc1	none
CO[C@@H]1CN(C)C(=O)c2ccc(NC(=O)Nc3cc(Cl)cc(Cl)c3)cc2OC[C@H](C)NC[C@@H]1C	C diff HTS -100
O=C(Nc1cccc(F)c1)N1CCCCN2[C@H](CO)[C@H](c3ccc(-c4ccncc4)cc3)[C@@H]2C1	none
C[C@H]1CCCCO[C@H](CN(C)S(=O)(=O)c2cn(C)cn2)[C@@H](C)CN([C@@H](C)CO)C(=O)c2cc(NC(=O)CCCN(C)C)ccc2O1	C diff HTS -81
C[C@@H]1CN([C@@H](C)CO)C(=O)c2cc(NC(=O)CCCN(C)C)ccc2O[C@@H](C)CCCCO[C@@H]1CN(C)S(=O)(=O)c1cn(C)cn1	none
COc1ccccc1C(=O)Nc1ccc2c(c1)C(=O)N(C)[C@H]1CC[C@H](CC(=O)NCCc3ccncc3)O[C@H]1CO2	none
CO[C@H]1CN(C)C(=O)c2ccc(NC(=O)Nc3ccccc3)cc2OC[C@@H](C)NC[C@@H]1C	none
CO[C@H]1CN(C)C(=O)c2ccc(NC(=O)Nc3ccccc3Cl)cc2OC[C@H](C)NC[C@@H]1C	none
COc1ccc(NC(=O)N(C)C[C@@H]2Oc3ccc(NC(=O)C4CC4)cc3C(=O)N([C@H](C)CO)C[C@H]2C)cc1	none
O=C(C[C@@H]1CC[C@H]2[C@@H](COC[C@H](O)CN2C(=O)Nc2ccc(F)cc2)O1)NCC1CC1	none
C[C@@H]1CCCCO[C@H](CN(C)CC2CC2)[C@H](C)CN([C@@H](C)CO)C(=O)c2cc(NC(=O)Nc3ccc(C(F)(F)F)cc3)ccc2O1	none
O=C(C[C@H]1CC[C@H]2[C@@H](COC[C@@H](O)CN2C(=O)Nc2ccc(F)cc2)O1)NCC1CC1	none
C[C@@H]1CCCCO[C@H](CN(C)Cc2ccccc2)[C@H](C)CN([C@@H](C)CO)C(=O)c2cc(NS(=O)(=O)c3ccc(Cl)cc3)ccc2O1	none
C[C@@H]1CCCCO[C@@H](CN(C)CC2CCCCC2)[C@@H](C)CN([C@@H](C)CO)C(=O)c2cc(NC(=O)Nc3ccc(C(F)(F)F)cc3)ccc2O1	none
C[C@@H]1CCCCO[C@H](CN(C)C(=O)c2ccncc2)[C@@H](C)CN([C@@H](C)CO)C(=O)c2cc(NC(=O)C3CCCCC3)ccc2O1	none
O=C(N[C@H]1CC[C@H](CCNS(=O)(=O)c2ccc(Cl)cc2)O[C@H]1CO)c1cnccn1	none
CC(C)CC#Cc1ccc([C@@H]2[C@@H](CO)N3CCCCN(C(=O)Nc4ccccc4)C[C@@H]23)cc1	none
COc1cccc(C#Cc2ccc3c(c2)[C@@H]2[C@@H](CCN2C(=O)c2ccccc2F)[C@@H](CO)N3C)c1	C diff HTS -97
COc1ccc(NC(=O)N2CC[C@@H]3[C@H]2c2cc(-c4ccc(F)cc4)ccc2N(C)[C@H]3CO)cc1	none
O=C(C[C@@H]1CC[C@@H]2[C@H](COC[C@H](O)CN2C(=O)Nc2ccc(C(F)(F)F)cc2)O1)NCC1CCCCC1	C diff HTS -101!
CCCN(C)C[C@@H]1Oc2cc(C#Cc3ccc(OC)cc3)ccc2S(=O)(=O)N([C@@H](C)CO)C[C@@H]1C	none
C[C@H](CO)N1C[C@H](C)[C@H](CN(C)C(=O)Nc2ccc(F)cc2)Oc2ncc(C#CCN(C)C)cc2C1=O	none
CC(C)CC#Cc1ccc([C@H]2[C@@H](CO)N3CCCCN(C(=O)Nc4ccccc4)C[C@H]23)cc1	C diff HTS -87
C[C@@H]1CCCCO[C@H](CN(C)C)[C@H](C)CN([C@H](C)CO)C(=O)c2cc(NC(=O)c3ccccc3)ccc2O1	none
COc1ccc(C#Cc2ccc([C@@H]3[C@H](CO)N4CCCCN(C(=O)Nc5ccc(F)cc5)C[C@@H]34)cc2)cc1	C diff HTS -93
CC(C)CC#Cc1ccc([C@H]2[C@H]3CN(C(=O)Nc4ccccc4)CCCCN3[C@H]2CO)cc1	none
